# This is part of a sample that, as a whole, favours compounds with a hit. Of some 83,000 tested, about 20% had one in any assay.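 How to read the values: 0–100, growth inhibition (40 = 60% inhibited); 0, no net growth; -100 to 0, cell death (-40 = 40% of starting cells died; -100 = all dead).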 Activity calls are given as the source filed them.
# Tested on: NCI-H23 lung
# Assay: NCI-60 one-dose screen, 48 h (100 = growth as untreated, 0 = no growth, -100 = all killed)
# Conditions: 10 µM unless noted
# Procedure: Growth inhibition of the NCI-H23 human Non-Small Cell Lung tumor cell line is measured as a screen for anti-cancer activity. Cells are grown in 96 well plates and exposed to the test compound for 48 hours. Compounds are tested at a single concentration, which is 10^-5 M for most compounds. The reported endpoint is percent growth (GI% or GIPRCNT), where numbers from 0 - 100% represent growth inhibition, and numbers from -100% - 0 represent cell death. For example, a value of 40 represents 60% growth inhibition. A value of 0 means no net growth occurred over the course of the experiment. A value of -40 indicates 40% of cells at the beginning of the experiment died by the end of the experiment. A value of -100 means all cells are dead at the end of the experiment.
# NCI-60 Human Tumor Cell Lines Screen was performed using the standard one-dose NCI protocol, which is described in more detail at https://dtp.cancer.gov/discovery_development/nci-60/default.htm.
# Compounds with GIPRCNT values below 10 were considered active. Activity score was based on GIPRCNT using the following formula: […]
# Score is 0 for GIPRCNT values of 100 or above, 50 for GIPRCNT values of 0, and 100 for GIPRCNT values of -100.
row,SMILES,growth
1,CC(=O)OC1Oc2cc(C)c(C)cc2-c2oc(=O)c(-c3cc4ccccc4oc3=O)cc21 (stereo not given),85.6% (inactive)
2,O=C1C=CC(=O)N1c1cccc(N2C(=O)C=CC2=O)c1,98.7% (inactive)
3,COc1ccc(OC)c(Nc2nc(-c3c(C)nc4sccn34)cs2)c1,69.7% (inactive)
4,FC(F)(F)C1=NNC(c2ccc3ccccc3c2)=NN1,94.2% (inactive)
5,O=C(NO)c1ccc(NCc2csc3ccccc23)cc1,48.5% (inactive)
6,OC(c1cc2c(Cl)cc(Cl)cc2c2cc(C(F)(F)F)ccc12)C1CCCCN1 (stereo not given),-77.5% (active)
7,COC(=O)/C=C/c1cc(OC(C)=O)c2c(c1)[C@@H](C(=O)OC)[C@H](c1ccc(OC(C)=O)c(OC(C)=O)c1)O2,20.7% (inactive)
8,COc1cc(/C=C2\C(=O)Nc3ccc(N(C)C)cc32)cc(OC)c1OC,26.8% (inactive)
9,Cc1ccc(N2C3c4ccccc4N(S(=O)(=O)c4ccc(C)cc4)C2c2ccccc2N3S(=O)(=O)c2ccc(C)cc2)cc1,99.9% (inactive)
10,N#Cc1c(N)c(C(=O)c2ccc3c(c2)OCCO3)n2c1CCCC2,42.7% (inactive)
11,CCOc1ccc([C@@H]2[C@@H](Oc3ccccc3)C(=O)N2c2cc(OC)c(OC)c(OC)c2)cc1,23.9% (inactive)
12,CC1=C(C(=O)Nc2ccc(F)cc2)C(c2ccccc2)C2=C(CC(C)(C)CC2=O)N1 (stereo not given),72.2% (inactive)
13,COc1cc(C2Nc3ccccc3S2)cc(CN2CCOCC2)c1O (stereo not given),78.8% (inactive)
14,c1ccc(C(Nc2ccccn2)(c2ccccc2)c2ccccc2)cc1,74.6% (inactive)
15,Cc1nc2ccc(Nc3nc(N4CCOCC4)nc(N4CCN(C)CC4)n3)cc2n1Cc1ccccc1,92% (inactive)
16,O=C(Nc1ccc(Oc2ccc(NC(=O)Nc3ccccc3Cl)cc2)cc1)Nc1ccccc1Cl,41.8% (inactive)
17,C/C=C(\C)C(C(=O)NC1CCCCC1)N(C(=O)C1CCc2cc(F)ccc2O1)c1ccc([N+](=O)[O-])cc1 (stereo not given),91.9% (inactive)
18,O=C(c1ccccc1)N(CCCCl)C(=O)N(CCCCl)C(=O)c1ccccc1,83.1% (inactive)
19,Cn1c(=O)c2[nH]c(Cc3ccc4c(c3)OCO4)nc2n(C)c1=O,99.8% (inactive)
20,Nc1cc2nc3ccccc3oc-2cc1=O,-33.2% (active)

row,SMILES,growth
1,COc1ccc(C2CC(c3cccc(Nc4ccnc5cc(Cl)ccc45)c3)=NN2c2ccccc2)cc1 (stereo not given),80% (inactive)
2,CCCCNCC(O)c1cc2c(Cl)cc(Cl)cc2c2cc(C(F)(F)F)ccc12 (stereo not given),-72.9% (active)
3,Cc1ccc(N=CNN=C(N)N)cc1,106% (inactive)
4,O=C(CS)OCC(COC(=O)CS)(COC(=O)CS)COC(=O)CS,85% (inactive)
5,O=C(/C=C/c1ccccc1)n1c(-c2ccccc2)nc2ccccc21,101% (inactive)
6,CNCc1cccc2c1OCCOCCOCCC(C)S(=O)(=O)c1ccc(cc1)-c1cnc(N)c(n1)C(=O)N2 (stereo not given),77.9% (inactive)
7,C/C(=N\NC(=S)Nc1ccccc1)c1ccccn1,59.8% (inactive)
8,CN1CCN(c2ccc(N3Cc4ccccc4OC4=C3C(=O)c3c(O)ccc(O)c3C4=O)cn2)CC1,-23.2% (active)
9,O=C(O)c1ccccc1N=Cc1ccccc1,98% (inactive)
10,CCCCN(CCCC)CCC(=O)c1ccc(OC)c2ccccc12,111% (inactive)
11,COc1cccc(OCC(O)CN2CCN(c3ccccc3)CC2)c1 (stereo not given),106% (inactive)
12,CN(C)c1ccc(/C=C(\C#N)c2nc3ccccc3n2C)cc1,58.9% (inactive)
13,O=C(Oc1c(Cl)c(Cl)c(Cl)c(Cl)c1Cl)C1CCCN1C(=O)OCc1ccccc1 (stereo not given),33.5% (inactive)
14,COc1ccc(Nc2ncccc2C(=O)NCc2cn(Cc3cc(OC)cc(OC)c3)nn2)cc1,103% (inactive)
15,O=C(O)Cn1ccc2ccccc21,100% (inactive)
16,O=C(Cn1nncc1CN1C(=O)CSC1=O)Nc1ccc(F)cc1,97.3% (inactive)
17,CCOC(=O)Nc1ccc2nc(-c3cscn3)[nH]c2c1,71.6% (inactive)
18,C#CC[C@@H]1C[C@]2(C)[C@H]3CC=C4[C@H]5CC(C)(C)CC[C@]5(C(=O)NCCCCN)CC[C@@]4(C)[C@]3(C)CC[C@H]2C(C)(C)[C@H]1OC(C)=O,78.9% (inactive)
19,COc1ccc(/C(=C\c2cc(OC)c(OC)c(OC)c2)C(=O)N2CCN(c3ccccc3)CC2)cc1O,99.2% (inactive)
20,CCCc1n(Cc2ccc3ccccc3c2)c2ccccc2[n+]1Cc1ccc2ccccc2c1,-12.9% (active)

# Source: PubChem BioAssay (NCI)
